Shown are actives, neighbours in structure and some others; about 3.2% of the full set was active somewhere.
MEKK2 WT-MEK5: modulators of MEK5 binding to wildtype MEKK2, primary screen, biochemical, multiplex bead flow cytometry, Alexa488-MEK5 | Alexa488-MEK5 binding to MEKK2 WT; actives lie on both sides | binding response (% of control), % at 10 µM | hit rate 1.1% among 290,000 | AID 1531, 2009; in the data active means binding response below about 67% or above about 130%
SKN-1 block: suppressors of acrylamide-induced Pgst-4::GFP reporter in worms, primary screen, SKN-1 inhibitor project, whole organism, uHTS, GFP/RFP fluorescence ratio, strain VP596; C. elegans VP596 Pgst-4::GFP/RFP ratio, 24 h; AID 624304, 2012; hit rate 0.49% among 360,000; inhibition, % at 21.8 µM;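 active means interference check ratio from 0.5 to 1.5 plus GFP to RFP signal ratio inhibition reaching or exceeding a fixed threshold, cut at about 30% in these data, passing the limit was not always enough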
MEKK3 PB1 HTS: modulators of MEKK3-MEK5 PB1 binding, primary screen, biochemical, wildtype MEKK3, multiplex bead flow cytometry, Alexa488-MEK5 | Mitogen-activated protein kinase kinase kinase 3 (Homo sapiens), Q99759 | bead-based flow cytometry, Alexa488-MEK5 binding to MEKK3; actives lie on both sides; 0 = blocked by unlabeled MEK5, 100 = vehicle | binding response (% of control), % at 10 µM | hit rate 1.4% among 290,000 | AID 1529, 2009;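 active means binding response more than 3 SD above or below the average of its plate-row segment, actives on both sides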;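 further: Alexa488 bead fluorescence after subtracting the streptavidin-only scavenger bead signal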
NRP1-CendR mod: modulators of CendR peptide binding to NRP-1, primary screen, biochemical, fluorescence polarization, uHTS; inhibition, % at 25 µM; Neuropilin-1 (Homo sapiens), O14786; AID 602438, 2012; hit rate 0.85% among 360,000; FAM-RPARPAR peptide binding to NRP-1;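 active means inhibition or corrected inhibition above about 18%, plus a signal ratio from 0.5 to 1.5, limit read from the data, passing the limit was not always enough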
Target sequence (O14786 whole entry, looked up): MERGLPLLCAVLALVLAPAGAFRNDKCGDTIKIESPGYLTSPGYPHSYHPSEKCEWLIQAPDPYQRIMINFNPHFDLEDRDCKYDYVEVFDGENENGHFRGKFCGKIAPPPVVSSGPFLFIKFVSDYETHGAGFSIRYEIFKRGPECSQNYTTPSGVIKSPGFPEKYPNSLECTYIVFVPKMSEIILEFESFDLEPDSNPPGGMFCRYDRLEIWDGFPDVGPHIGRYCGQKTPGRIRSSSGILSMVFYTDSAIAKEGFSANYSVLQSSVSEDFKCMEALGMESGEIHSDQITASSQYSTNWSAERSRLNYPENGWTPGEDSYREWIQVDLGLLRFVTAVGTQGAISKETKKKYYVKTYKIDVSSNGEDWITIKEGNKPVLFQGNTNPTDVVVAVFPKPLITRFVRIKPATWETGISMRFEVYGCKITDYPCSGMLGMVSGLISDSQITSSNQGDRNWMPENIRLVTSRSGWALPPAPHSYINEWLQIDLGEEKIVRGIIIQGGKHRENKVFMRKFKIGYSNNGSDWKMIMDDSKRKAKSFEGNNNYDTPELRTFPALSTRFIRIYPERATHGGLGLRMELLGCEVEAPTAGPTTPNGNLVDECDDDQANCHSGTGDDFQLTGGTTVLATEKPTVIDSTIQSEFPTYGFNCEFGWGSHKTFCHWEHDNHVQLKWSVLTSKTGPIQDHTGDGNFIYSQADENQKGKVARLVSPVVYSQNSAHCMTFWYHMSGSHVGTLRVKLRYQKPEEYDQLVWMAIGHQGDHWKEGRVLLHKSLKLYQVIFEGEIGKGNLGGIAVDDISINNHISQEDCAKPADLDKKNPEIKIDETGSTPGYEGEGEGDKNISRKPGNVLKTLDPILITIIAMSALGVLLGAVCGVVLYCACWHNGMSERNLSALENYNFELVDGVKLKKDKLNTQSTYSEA
MEKK2mut PB1 HTS: MEK5 binding signal on mutant MEKK2 PB1, primary screen, biochemical, multiplex bead flow cytometry, Alexa488-MEK5. Alexa488-MEK5 binding to MEKK2 mutant. percent response, % at 10 µM. hit rate 0.35% among 290,000; in the data active means percent response above about 24%, passing the limit was not always enough
MEKK2wt confirm: modulators of MEK5 binding to wildtype MEKK2, confirmation, biochemical, single concentration, multiplex bead flow cytometry; Alexa488-MEK5 binding to MEKK2 WT; actives lie on both sides; binding response (% of control), % at 10 µM; AID 1892, 2009; shares compounds with MEKK3 PB1 HTS; hit rate 2.4% among 5,900; in the data active means binding response below about 16% or above about 210%; inactive means in between
MEKK2mut-MEK5: mutant MEKK2 PB1-MEK5 binding signal retest – biochemical, single concentration, multiplex bead flow cytometry, confirmation. hit rate 2% among 5,900. Alexa488-MEK5 binding to MEKK2 mutant. shares compounds with MEKK3 PB1 HTS. percent response, % at 10 µM; in the data active means percent response mostly above about 71%, no sharp cut-off; inactive means mostly below about 38%;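 further: higher means compound restores mutant binding toward wildtype level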
MEKK3 confirm: MEKK3 wild-type PB1 binding to MEK5, inhibitors, confirmation, biochemical, bead multiplex flow cytometry, single concentration, wildtype. shares compounds with MEKK3 PB1 HTS. binding response (% of control), % at 10 µM. Alexa488-MEK5 binding to MEKK3; stronger effect = lower value. hit rate 1.8% among 5,900;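 active means binding response below 72% of control, or above a set upper limit, though filed actives all read lower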
Of the large screens only hits and unclear results are named; the others gave an inactive call (follow-up assays come after a bar, where shown); [ ] = remark or other dose.

CCCN(CCC)CC(O)Cn1cc(/C=C/C(=O)c2ccccc2)c2ccccc21 (stereo not drawn)	MEKK2 WT-MEK5 154 | MEKK2wt confirm inactive | MEKK2mut-MEK5 inactive | MEKK3 confirm inactive
COC(=O)c1ccccc1NC(=O)C1CC(=O)N(c2ccc(C)c(C)c2)C1 (stereo not drawn)	MEKK3 PB1 HTS 131 | MEKK2wt confirm inactive | MEKK2mut-MEK5 inactive | MEKK3 confirm inactive
Oc1ccc(/C=N/N2CCN(C3c4ccccc4-c4ccccc43)CC2)c(O)c1	none
CCN1CCc2c(sc(NC(=O)c3cc4ccccc4cc3OC)c2C(N)=O)C1	MEKK2 WT-MEK5 149, MEKK2mut PB1 HTS 26 | MEKK2wt confirm inactive | MEKK2mut-MEK5 inactive | MEKK3 confirm inactive
CCc1cccc(NC(=S)N(CCOC)C2CCN(C(C)=O)CC2)c1	MEKK3 PB1 HTS 123, MEKK2mut PB1 HTS 34 | MEKK2wt confirm inactive | MEKK2mut-MEK5 inactive | MEKK3 confirm inactive
COCCNC(=O)C1(C)CCCN(C(=O)c2ccc(C)c(F)c2)C1 (stereo not drawn)	none (no result: MEKK2 WT-MEK5, MEKK3 PB1 HTS, MEKK2mut PB1 HTS)
COc1ccc(C(=O)C2CCCN(C(=O)c3cc(C)nc(C)n3)C2)cc1OC (stereo not drawn)	MEKK3 PB1 HTS 129 | MEKK2wt confirm inactive | MEKK2mut-MEK5 inactive | MEKK3 confirm inactive
COCCn1nnnc1C(c1ccccc1OC)N1CCN(c2ccccc2F)CC1 (stereo not drawn)	none
O=C1OCC/C1=C\c1ccccc1	none
CCOc1cc(CNCc2cccnc2)cc(Br)c1OCC(N)=O	none
Cc1c(C(=O)N/N=C/c2ccccn2)nnn1-c1nonc1N	none
CNC(=O)COc1coc(CN2CCN(C(=O)c3ccco3)CC2)cc1=O	none (no result: MEKK2 WT-MEK5, MEKK3 PB1 HTS, MEKK2mut PB1 HTS)
C#CCOCCOCCOCCNc1nc(N2CCN(C(=O)[C@H](Cc3cc4ccccc4[nH]3)n3cc(C(N)CC(C)C)nn3)CC2)nc(N2CCN(C(=O)[C@H](CCC(=O)O)n3cc(C(N)[C@H](C)CC)nn3)CC2)n1 (stereo partly drawn)	none
C[C@@H]1CN([C@@H](C)CO)C(=O)CCCn2nncc2CO[C@H]1CN(C)Cc1ccc(Cl)c(Cl)c1	none (no result: MEKK2 WT-MEK5, MEKK3 PB1 HTS, MEKK2mut PB1 HTS)
CCC(C)(C)n1nnnc1CN1CCC(O)(c2cccc(C(F)(F)F)c2)CC1	none
CCOC(=O)c1c(NC(C)=O)sc2c(O)c(Br)cc(Br)c12	MEKK3 PB1 HTS 132 | MEKK2wt confirm inactive | MEKK2mut-MEK5 inactive | MEKK3 confirm inactive
O=C(NNc1cc(Cl)ccc1Cl)c1cccs1	MEKK3 PB1 HTS 130 | MEKK2wt confirm inactive | MEKK2mut-MEK5 inactive | MEKK3 confirm inactive
CCCCNC(=O)CNC(=O)c1nn(-c2ccc(OC)c(Cl)c2)c(=O)c2ccccc12	none
COc1ccccc1NC(=O)Cn1nnc(-c2ccccc2NS(=O)(=O)c2ccccc2)n1	none
COc1ccc(/C=C2/C(=O)N(Cc3ccccc3)N=C2C)cc1	MEKK3 PB1 HTS 128 | MEKK2wt confirm inactive | MEKK2mut-MEK5 inactive | MEKK3 confirm inactive
Cc1nc2ccccc2c(-c2ccccc2)c1CC(=O)O	MEKK3 PB1 HTS 168 | MEKK2wt confirm inactive | MEKK2mut-MEK5 inactive | MEKK3 confirm inactive
COCCCNC(=O)c1cc(Sc2nnc(C)s2)nc2ccccc12	none
O=c1[nH]c2ccccc2n2cnnc12	MEKK3 PB1 HTS 147 | MEKK2wt confirm inactive | MEKK2mut-MEK5 inactive | MEKK3 confirm inactive
COc1cc(/C=C2\C(=O)NN(c3ccccc3)C2=O)ccc1OCC(N)=O	MEKK3 PB1 HTS 134 (no result: SKN-1 block, NRP1-CendR mod) | MEKK2wt confirm inactive | MEKK2mut-MEK5 inactive | MEKK3 confirm inactive
Cc1ccc(-c2cn3cccnc3n2)cc1NC(=O)c1cccs1	MEKK3 PB1 HTS 133 | MEKK2wt confirm inactive | MEKK2mut-MEK5 inactive | MEKK3 confirm inactive
N#CC(C#N)=C1C=CC=CN1/C(=C\c1ccco1)C(=O)c1ccc(Br)cc1	MEKK3 PB1 HTS 137.0 | MEKK2wt confirm inactive | MEKK2mut-MEK5 inactive | MEKK3 confirm inactive
COc1ccc(C(CC(=O)c2ccc(O)cc2)S(=O)(=O)c2ccc(C)cc2)cc1 (stereo not drawn)	MEKK2 WT-MEK5 37.0[inhibitor], MEKK3 PB1 HTS 26.0[inhibitor] | MEKK2wt confirm inactive | MEKK2mut-MEK5 inactive | MEKK3 confirm inactive
CN1c2ccccc2C(O)=C(C(=S)Nc2ccc(F)c(Cl)c2)S1(=O)=O	MEKK3 PB1 HTS 130 | MEKK2wt confirm inactive | MEKK2mut-MEK5 inactive | MEKK3 confirm inactive
O=C(CSCC(=O)N1CCOCC1)Nc1nc(-c2ccccc2)cs1	MEKK3 PB1 HTS 131 | MEKK2wt confirm inactive | MEKK2mut-MEK5 inactive | MEKK3 confirm inactive
CCC1CCCCN1CCCNC(=O)C1CCN(c2ncnc3c2nc2n3CCCCC2)CC1 (stereo not drawn)	none
c1ccc(-n2nnc3c(N4CCOCC4)ncnc32)cc1	MEKK3 PB1 HTS 74[inhibitor] | MEKK2wt confirm inactive | MEKK2mut-MEK5 inactive | MEKK3 confirm inactive
COc1ccccc1CNCC(O)(c1ccc(Cl)cc1)c1ccc(Cl)cc1	MEKK2 WT-MEK5 163 | MEKK2wt confirm inactive | MEKK2mut-MEK5 inactive | MEKK3 confirm inactive
COc1cc2nc(/C=C/c3ccc(N(C)C)cc3)sc2cc1SC	MEKK2 WT-MEK5 33[inhibitor] | MEKK2wt confirm inactive | MEKK2mut-MEK5 inactive | MEKK3 confirm inactive
O=C(CN(Cc1ccccc1Cl)C(=O)c1csnn1)NCc1ccc2c(c1)OCO2	none
OC(c1cccc(Cl)c1)c1nc(/C=C/c2ccc(C(F)(F)F)cc2)cs1 (stereo not drawn)	none (no result: MEKK2 WT-MEK5, MEKK3 PB1 HTS, MEKK2mut PB1 HTS)
Cc1csc(-c2cnn(-c3ccccc3)c2NC(=O)c2ccccc2)n1	MEKK2 WT-MEK5 1.0[inhibitor], MEKK3 PB1 HTS 1.0[inhibitor] | MEKK2wt confirm inactive | MEKK2mut-MEK5 inactive | MEKK3 confirm inactive
COc1ccc(C(C#N)Nc2ccccc2OC)cc1 (stereo not drawn)	none
